# Experimental data: ChEMBL document CHEMBL4513216, “Probing the Open Global Health Chemical Diversity Library for Multistage-Active Starting Points for Next-Generation Antimalarials” (ACS Infect Dis, 2020)
# The whole screen tested about 69,000 compounds, of which about 8,600 (12%) showed an effect of 50% or more. The sample holds strong results, similar compounds and a random draw of the others, so the mix is not that of the screen.
# Test system: Plasmodium berghei
# Assay: Screen against P. berghei liver stage (PbLuc), transformed with Luciferase, at 10uM
# Format: functional, HepG2
# Details: tested at 10 uM
row,Compound,INHIBITION
1,O=C1CN(C(=O)c2cc3ccc(Br)cc3[nH]2)CCN1,-56.7%
2,Cc1nc(C)n(C2CCCN(C(=O)c3cncnc3C)C2)n1 (centres undefined),1.563%
3,COCCNC(=O)N1CCN(c2cc(F)ccc2F)CC1,8.7%
4,Cc1nc(-c2cncnc2C2CCCNC2)no1 (centres undefined),-3.45%
5,CNc1ccc(CC2CCCN(C(=O)c3scnc3C)C2)nn1 (centres undefined),26.3%
6,Cc1nc(CN2CC[C@@H](OCC3CC3)[C@@H]2Cc2cccnc2)cs1,10.5%
7,c1ncn(CC2CCCN(CC3CCCCC3)C2)n1 (centres undefined),-1.75%
8,CCN(CC)C(=O)CNC(=O)N1CCC(c2ccc(OC)cc2)C1 (centres undefined),21.7%
9,O=C(C[C@@H]1COC[C@H]2CN(Cc3cccnc3)C[C@@H]12)N1CCCC1,-11.6%
10,Cc1nn(C)c(N(C)C)c1CNCCCNS(C)(=O)=O,-66.8%
11,Cc1ccc(CNCC2CNc3cc(C)nn3C2)cn1 (centres undefined),33.35%
12,CCCc1noc(CN(C)Cc2ccc3c(c2)OCO3)n1,19.3%
13,Cc1ccc2c(n1)N(CCN(C)C)CCN(C(=O)c1cscn1)C2,38.1%
14,CCC(C)N(Cc1cccnc1)Cc1cc2c(cc1Cl)OCO2 (centres undefined),58.5%
15,CC(C(=O)Nc1ccc(N2CCCC2)nc1)n1cccn1 (centres undefined),9.54%
16,Cn1nccc1C(=O)NCCN1CCC(O)(c2ccc(F)cc2)CC1,14.65%
17,COCC(=O)N1C[C@@H](c2cccc(OC)c2)[C@@]2(CCCCC(=O)N2)C1,-4.87%
18,O=C(Nc1nccs1)C1CCN(Cc2cccc3c2OCCO3)CC1,37.6%
19,CC(C)N1CCC(CC(=O)N2CCN(Cc3nccn3C)CC2)CC1,58.5%
20,Cc1ccc(N2CC[C@H]3O[C@@H](C(=O)N4CCCCO4)CC[C@H]32)nn1,3.69%
21,CS(=O)(=O)CCCNC(=O)C1(c2cccc(Cl)c2)CC1,28.3%
22,COc1cccc(-n2nnc(C(=O)N3CCN(C)CC3C)c2C)c1 (centres undefined),68.3%
23,CO[C@H]1CN(C(=O)c2cccnc2)[C@@H]2CCCO[C@H]12,-14.7%
24,CC(=O)N(Cc1noc(C2CC2)n1)C1CCN(Cc2cccnc2)C1 (centres undefined),25.7%
25,CCCS(=O)(=O)N1C[C@@H]2CN(Cc3cnn(C)c3)CCO[C@@H]2C1,65.6%
26,Cc1cc(C(F)(F)F)n2nc(C3CCCN3C3CCSCC3)cc2n1 (centres undefined),5.535%

row,Compound,INHIBITION
1,CCn1c(C)nnc1CN(C)C1CCN(CCCSC)C1 (centres undefined),-69.3%
2,Cc1ccc(CN2C[C@@H]3[C@@H](C(=O)NCC(C)C)CCS(=O)(=O)[C@@H]3C2)cc1,-36.9%
3,COc1ccc(CN2C[C@H](N3CCCC3=O)[C@@H]3OCCC[C@@H]32)cc1,48.2%
4,O=C(N[C@H]1COC[C@@H]1N1CCCC1)c1csc(-c2cccs2)n1,34.2%
5,CN(C)C(=O)N1CCN(Cc2cnn(C)c2)CC2(CNC(=O)C2)C1 (centres undefined),17.6%
6,CSCCC(=O)N1CCCC(c2ncc[nH]2)C1 (centres undefined),-8.66%
7,Cc1cccc(C(=O)Nc2c(C(=O)N(C)C)nn(C)c2C)c1,35%
8,Cc1noc(C)c1CN1CC[C@H]2C[C@@H](c3ccncn3)O[C@@H]2C1,21.6%
9,COc1cccc(CNC(C)Cn2cccn2)c1OC (centres undefined),20.9%
10,Cc1ccc(S(=O)(=O)NC(=O)C2(c3ccccc3)CCC2)c(C)c1,21.1%
11,CN1CCN([C@@H]2CCN(Cc3ccc4cc(F)ccc4n3)C[C@H]2O)CC1,-13.5%
12,CNC(=O)c1cnc(/C=C/c2cc(OC)c(OC)c(OC)c2)s1,53.5%
13,CN(C)CCOCc1nnc2n1CCN(Cc1ccco1)CC2,16.4%
14,CCC[C@H]1CN(S(=O)(=O)c2ccc(CC)s2)C[C@@H]1N,52.2%
15,CN1C[C@@H](c2cccc(F)c2)[C@H]2[C@H]1CCCCCN2C(=O)C1CC1,12.2535%
16,Cc1nc(CN(C)C2CCN(CC(=O)N3CCOCC3)C2)no1 (centres undefined),17.3%
17,Cc1cc(C(=O)NCCN2CCN(S(C)(=O)=O)CC2)no1,10.3%
18,Cc1noc(C(C)C)c1C(=O)N1CCC(n2cccn2)CC1,26.5%
19,FC(F)(F)CCc1ccnc(N2CCN(Cc3ccncc3)CC2)n1,-0.178%
20,CCC1=N[C@@]2(CC[C@@H]3CN(CC4CC4)C[C@@H]32)C(=O)N1CC1CC1,30.3%
21,COc1ccnc(N2CCN(Cc3ncc(C(C)(C)C)o3)CC2)n1,9.76%
22,CC(=O)N(C)CCc1nc(-c2cc(C(N)=O)co2)cs1,-91.4%
23,Cc1csc(N2CCN(Cc3ccccn3)CC2)n1,34.2%
24,Cc1noc(C(C)C)c1C(=O)NCc1cccc(CN(C)C)c1,51.1%
25,O=C1CC[C@H]2[C@H](CCN2c2ncc(F)cn2)N1c1ccccc1,49.4%
26,O=C(CCc1cncc(F)c1)NS(=O)(=O)c1ccc(F)cc1F,30.3%

row,Compound,INHIBITION
1,Clc1ccc(C2(CNC3=NCCN3)CCCCC2)cc1,74%
2,COc1ccc2[nH]c(=O)c(CN(C)CCN3CCCC3)cc2c1,63.9%
3,Clc1ccc(CN2CCCC(Cn3cncn3)C2)c2ncccc12 (centres undefined),35.1%
4,Cn1cnnc1C1CCN(C(=O)COCc2ccccc2Cl)CC1,39.2%
5,COCCCNC(=O)C(C)n1cc(Br)cn1 (centres undefined),-33.2%
6,O=C1CCC(=O)N1c1nn(Cc2c(F)cccc2Cl)cc1Cl,24.8%
7,CCCN1CCN(C(=O)c2cc[nH]n2)[C@H]2CS(=O)(=O)C[C@H]21,53.9%
8,O=C(NCCN1CCOCC1)c1nc2ccccc2c(=O)[nH]1,45.7%
9,O=C1CCCCN1CCCC(=O)N1CCC2(CC1)[C@H](O)C[C@@H]2O,26.8%
10,Cn1cncc1C(=O)N1C[C@@H]2CCN(c3cnccn3)C[C@@H]2C1,56.6%
11,CNC(=O)CN1CC[C@H]2CN(C(=O)c3ccc(C)cc3)C[C@H]2C1,-99.2%
12,N[C@@H]1c2ccccc2C2(CCN(C(=O)c3ccc(Cl)cn3)CC2)[C@H]1O,37.1%
13,CC(C)n1cc(CN2CCCN(C(=O)c3cc(Cl)c[nH]3)CC2)cn1,54.9%
14,COCCN1CCO[C@@H]2CN(Cc3ccc(C)s3)C[C@@H]2C1,24.6%
15,Cc1nc(C(=O)N2CCc3[nH]nc(Nc4ccccc4)c3C2)co1,10.9875%
16,CSc1ccc(NC(=O)Cn2cc(N)cn2)cc1,-15%
17,O=C(CCCn1ccnc1)NC1CCCN(c2ccccc2Cl)C1 (centres undefined),88%
18,Cc1cccc(CN2CCc3ncnc(N4CCOCC4)c3CC2)n1,-9.86%
19,CCNc1cc2c(nn1)CCN(C(=O)c1ccnc(-n3ccnc3)c1)C2,54.15%
20,Cc1ncn(CCNC(=O)Nc2ccc(F)c(Cl)c2)c(=O)c1C,20.9%
21,CSC(C)C(=O)N(C)CCCc1cc(-c2ccccc2)no1 (centres undefined),57.75%
22,CC1CCCCN1CCNC(=O)c1ccn(-c2cccc(F)c2)n1 (centres undefined),16.8%
23,CCn1cc(CN2CCN(CC(O)c3ccc(C)cc3C)CC2)c(C)n1 (centres undefined),28%
24,CCNC(=O)CCC(=O)NCC1(O)CCC(C(C)(C)C)CC1 (centres undefined),-23.8%
25,CCOc1nc2cnccc2n(CC(=O)NCCc2ccccc2)c1=O,33.9%
26,Oc1nc(N2CCOCC2)nc2c1CCN(Cc1ccccc1)CC2,35.2%

row,Compound,INHIBITION
1,Cc1ccc(OCCN2CCC(c3ccnn3CCO)CC2)cc1,19.6%
2,c1cc(C2CN(C3CCCC3)C2)n[nH]1,7.4%
3,COc1ccc(Cn2c(CCc3c(C)n[nH]c3C)n[nH]c2=O)cc1,-5.08%
4,Cc1csc(C(=O)NCCN2CCC(c3cccs3)CC2)c1,68.2%
5,CCC1=NN2C(=N)/C(=C/c3cccc(Cl)c3)C(=O)N=C2S1,37.7%
6,CC(C)n1nnnc1-c1ccc(NC(=O)CCC(F)(F)F)cc1F,40.3%
7,O=C(Cc1ccccc1)N1CCCC2(COCCN(CC3CC3)C2)C1 (centres undefined),19.5%
8,N#Cc1cccc(CN2CC[C@@H]3CN(c4ncccn4)CCO[C@@H]3C2)c1,56.4%
9,COCCN1CCN(Cc2cnc(C3(C)CCCCO3)nc2)CC1 (centres undefined),3.25%
10,CN1Cc2c(C(=O)NC3CCCCC3)ncn2-c2ccccc2S1(=O)=O,43.4%
11,O=C(CSC1=NS(=O)(=O)c2cc(F)ccc2N1)Nc1cccc(Cl)c1,16.6%
12,Cc1cc(NCc2cccc(C#N)c2)ccc1Br,44.3%
13,Cc1ccc(CN2CCOCS2(=O)=O)cc1F,38%
14,CCCN1CCN(C(=O)c2cncnc2C)[C@H]2CS(=O)(=O)C[C@H]21,51.2%
15,Cc1ccc(OCC(O)COC2CCOCC2)c(Cl)c1 (centres undefined),71.3%
16,CN(C)CCn1c2c(ccc1=O)CC(NC(=O)NC1CCCC1)CC2 (centres undefined),39.5%
17,CNS(=O)(=O)c1ccc(CNC(=O)NCC2CCC2)cc1,-75.2%
18,N#Cc1ccccc1CN1CCC2(CC1)CC(c1ccccc1)C(=O)N2 (centres undefined),62.8%
19,O=C(CC1CC1)N1Cc2nccn2CC(Cn2ncccc2=O)C1 (centres undefined),-13.2%
20,Cc1ccc(Cl)c(NC(=O)c2cccc(CN3CC[C@H](O)C3)c2)c1,43.9%
21,Cc1nnc([C@]23COC[C@H]2CN(S(=O)(=O)c2cccnc2)C3)o1,-2.26%
22,CC(C)n1[nH]c(=O)c2c1NC(=O)CC2c1ccncc1 (centres undefined),-19.1%
23,CNc1nc(C(=O)N2CCC3(CCCN(CC4CC4)C3=O)C2)cs1 (centres undefined),21.2%
24,Cc1ccc(S(=O)(=O)NC(=O)CCc2ccco2)cc1N(C)C,-18.9%
25,O=C1O[C@@H]2CN(c3ccncc3)C[C@@H]2N1CCCc1ccc(F)cc1,75.2%
26,O=C(c1ccoc1)N1CCC2(CC1)COC(COCc1ccccn1)C2 (centres undefined),23.8%
